Outcome and AC50 data for 34 molecules are collected here from PubChem BioAssay (EPA / NIEHS).

The structures appear in SMILES notation. Some structures have more than one record in an assay (separate samples or runs), and their calls can disagree. Calls of active or inactive are those of the source. Rule for the calls: active = hit-call score of the fitted dose curve at least 0.9, where 1 is the maximum; inactive = score below 0.9.

The assay in a line: ATG_TCF_b_cat_CIS: Attagene CIS-FACTORIAL HepG2 Assay for human T-Cell-Factor with beta-catenin (TCF/b-cat) (AID 2282965). Conditions: HepG2 TCF/beta-catenin cis-reporter transcription, actives raise or lower the signal. The procedure, abridged: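 Endogenous TCF/LEF activity read as reporter transcript level via RT-PCR and capillary electrophoresis fluorescence in transfected HepG2, 24 h exposure; gain or loss of signal fitted against DMSO controls.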
As to `O=P(O)(O)OCCC(F)(F)C(F)(F)C(F)(F)C(F)(F)C(F)(F)C(F)(F)F`, the molecule was classed as inactive.
The same measure, in the same setting: the same measure for `[Co]`: “inactive”.
Usually AC50 stands for the midpoint of the concentration-response curve, whichever way the signal moves. Consider `O=C(CC(=O)C(F)(F)C(F)(F)F)C(F)(F)F`, for which the AC50 was 150 µM (active) and the call was inactive.
`O=C(O)C(F)(F)C(F)(F)C(F)(F)C(F)(F)C(F)(F)C(F)(F)C(F)(F)C(F)(F)Cl`: the AC50 is 50 µM (active).
On to `FC(F)(F)C(F)(F)C(F)(F)C(F)(F)C(F)(F)C(F)(F)C(F)(F)Br`, for which the molecule was called inactive.
On the same count and under the same terms, in the case of `CCN(Cc1cccc(S(=O)(=O)O)c1)c1ccc(C(=C2C=CC(=[N+](CC)Cc3cccc(S(=O)(=O)O)c3)C=C2)c2ccc(O)cc2S(=O)(=O)[O-])cc1` it was “inactive”.
As to `O=C(O)C(F)(F)C(F)(F)F`, the result was inactive.
On the same count and under the same terms, in the case of `C#C[C@]1(O)CC[C@H]2[C@@H]3CCc4cc(OC)ccc4[C@H]3CC[C@@]21C` it was “inactive”.
For the molecule `OCCCC(F)(F)C(F)(F)C(F)(F)F`, the molecule was called inactive.
Regarding `O=C(O)C(F)(F)C(F)(F)C(F)(F)C(F)(F)F`, the outcome was inactive.
Still for that read-out and setting: in the case of `O=C(O)C(F)(F)C(F)(F)C(F)(F)C(F)(F)C(F)(F)C(F)(F)C(F)(F)C(F)(F)C(F)(F)C(F)(F)C(F)(F)C(F)(F)C(F)(F)F` it was “inactive”; in that of `O=C(O)C=C(C(F)(F)F)C(F)(F)F`, “inactive”.
Still for that read-out and setting: the same measure for `O=S(=O)(O)c1ccc2ccccc2c1`: “inactive”; for `CC/C=C\CCOC(=O)c1ccccc1`: “inactive”.
The same measure, in the same setting: the same measure for `CCCCOc1ccc(N)cc1`: “inactive”; for `CC(C)c1ccccc1N`: “inactive”.
For `CC/C=C\CCOC(C)=O`, the molecule was called inactive.
Turning to `COC(=O)C1CCC(C(=O)OC)CC1` (stereo not drawn), the AC50 was 55.4 µM (active) and the molecule was called inactive.
As for `FC(F)(F)C(F)(F)C(F)(F)C(F)(F)C(F)(F)C(F)(F)CCS`, the result was inactive.
Same read-out and setting: the same measure for `O=C(O)C(F)(F)C(F)(F)C(F)(F)C(F)(F)C(F)(F)C(F)(F)C(F)(F)C(F)(F)C(F)(F)C(F)F`: “inactive”; for `c1ccc(B(c2ccccc2)c2ccccc2)cc1`: “inactive”; for `FC(F)(F)C(F)(F)C(F)(F)N(C(F)(F)C(F)(F)C(F)(F)F)C(F)(F)C(F)(F)C(F)(F)F`: “inactive”.
Consider `O=S(=O)(O)C(F)(F)C(F)(F)C(F)(F)C(F)(F)C(F)(F)C(F)(F)C(F)(F)F`, for which the concentration at half-maximal activity (AC50) was 78.9 µM (active) and the result was inactive.
For `O=C(O)C(F)(F)C(F)(F)C(F)(F)F`, the result was inactive.
As to `COC(OC(C)=O)c1ccccc1` (stereo not drawn), the result was inactive.
For the molecule `OCCCC(F)(F)C(F)(F)C(F)(F)C(F)(F)C(F)(F)C(F)(F)C(F)(F)F`, the AC50 was 33.7 µM (active) and the call was inactive.
Regarding `CCCCCCCCC(F)(F)C(F)(F)C(F)(F)C(F)(F)C(F)(F)C(F)(F)F`, the molecule was called inactive.
In the case of `FC(F)(F)C(F)(F)C(F)(F)CI`, the molecule was called inactive.
On the same count and under the same terms, the same measure for `FC(F)(F)C(F)(F)C(F)(F)C(F)(F)C(F)(F)C(F)(F)C(F)(F)C(F)(F)F`: “inactive”; for `Oc1ccc(Nc2ccccc2)cc1`: “inactive”; for `CCCCCC=O`: “inactive”.
In the case of `CC(CCl)OP(=O)(OC(C)CCl)OC(C)CCl` (stereo not drawn), the molecule was called inactive.
The same measure, in the same setting: in the case of `C=CC(F)(F)C(F)(F)C(F)(F)C(F)(F)C(F)(F)C(F)(F)C(F)(F)C(F)(F)C=C` it was “inactive”.
Take `O=S(=O)(OCCOC(F)(F)F)C(F)(F)F`: the call was inactive.
